# Experimental data: PubChem BioAssay (NCI)
# “And” between values parts separate entries of the source, which are not always exact repeats. Equal values may be shown once. About 83,000 compounds went through this panel and 20% of them were active in at least one assay; those are over-represented in the sample as a whole.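 Step 1: grow cells in 96-well plates. Step 2: add test compound at a single concentration. Step 3: incubate 48 h. Step 4: record percent growth.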 The source made the active and inactive calls. The calls were made as follows: active = growth percent below 10; inactive = the rest.
# Legend:
# Assay in all cases: NCI-60 one-dose screen, 48 h (100 = growth as untreated, 0 = no growth, -100 = all killed)
# HCT-15 colon = details: 10 µM
# HT29 colon = details: 10 µM
# SNB-75 CNS = details: 10 µM
# SNB-19 CNS = details: 10 µM
# U251 CNS = details: 10 µM
# PC-3 prostate = details: 10 µM
# SK-MEL-5 melanoma = details: 10 µM
# UACC-62 melanoma = details: 10 µM unless noted
# LOX IMVI melanoma = details: 10 µM
# SK-MEL-28 melanoma = details: 10 µM
# SK-MEL-2 melanoma = details: 10 µM
# EKVX NSCLC = details: 10 µM
# SN12C renal = details: 10 µM
# TK-10 renal = details: 10 µM unless noted
# ACHN renal = details: 10 µM
# CAKI-1 renal = details: 10 µM
# HL-60(TB) leukemia = details: 10 µM
# CCRF-CEM leukemia = details: 10 µM
# UO-31 renal = details: 10 µM
# A498 renal = details: 10 µM
Compound,growth (HCT-15 colon),growth (HT29 colon),growth (SNB-75 CNS),growth (SNB-19 CNS),growth (U251 CNS),growth (PC-3 prostate),growth (SK-MEL-5 melanoma),growth (UACC-62 melanoma),growth (LOX IMVI melanoma),growth (SK-MEL-28 melanoma),growth (SK-MEL-2 melanoma),growth (EKVX NSCLC),growth (SN12C renal),growth (TK-10 renal),growth (ACHN renal),growth (CAKI-1 renal),growth (HL-60(TB) leukemia),growth (CCRF-CEM leukemia),growth (UO-31 renal),growth (A498 renal)
NC(=O)c1cc([N+](=O)[O-])c(Cl)c([N+](=O)[O-])c1,45.5% (inactive),-7.93% (active),98.6% (inactive),107% (inactive),69.4% (inactive),62.2% (inactive),107% (inactive),100% (inactive),24.7% (inactive),118% (inactive),154% (inactive),98.3% (inactive),100% (inactive),84.1% (inactive),92.7% (inactive),87.6% (inactive),20.1% (inactive),-32.4% (active),–,–
Cc1cc([N+](=O)[O-])c2ccccc2[n+]1[O-],-25.7% (active) and -13.2% (active),-24.6% (active) and -48.6% (active),-63.6% (active) and -53.8% (active),-4.83% (active) and -14.1% (active),-12.7% (active) and -32.2% (active),-10.8% (active) and -56% (active),-84% (active) and -58.2% (active),-55.5% (active) and -86.3% (active),7.14% (active) and -48.7% (active),41.8% (inactive) and 15.2% (inactive),-57.5% (active) and -79.5% (active),89.4% (inactive),-5.98% (active) and -21.1% (active),-31.3% (active) and -29.9% (active),-35.6% (active) and -73.4% (active),8.17% (active) and -82.2% (active),–,17% (inactive) and -2.8% (active),-26.7% (active) and -48.8% (active),-59.8% (active) and -80.3% (active)
O=[P+](O)c1ccccc1,108% (inactive),118% (inactive),97.4% (inactive),106% (inactive),104% (inactive),93.6% (inactive),106% (inactive),105% (inactive),102% (inactive),104% (inactive),109% (inactive),115% (inactive),104% (inactive),117% (inactive),102% (inactive),103% (inactive),–,79.9% (inactive),–,104% (inactive)
COc1cc2c(cc1OC)C13CCN4CC5=CCOC6CC(=O)N2C1C6C5CC43 (stereo unspecified),103% (inactive) and 109% (inactive),122% (inactive) and 111% (inactive),97.8% (inactive) and 111% (inactive),105% (inactive) and 111% (inactive),98% (inactive) and 98.4% (inactive),94.8% (inactive) and 40% (inactive),92.9% (inactive) and 91.1% (inactive),104% (inactive) and 88.1% (inactive),101% (inactive) and 97.4% (inactive),114% (inactive) and 105% (inactive),116% (inactive) and 77.5% (inactive),105% (inactive) and 114% (inactive),97.3% (inactive) and 91.3% (inactive),112% (inactive) and 138% (inactive),99.6% (inactive) and 107% (inactive),103% (inactive) and 104% (inactive),127% (inactive) and 80.1% (inactive),100% (inactive) and 76.3% (inactive),87.9% (inactive) and 92.8% (inactive),108% (inactive) and 87.2% (inactive)
COC12c3c(C)cc(O)c4c(=O)occ(c34)C(=O)C1C13COC(=O)c4c(O)cc(C)c(c41)C(=O)C2C3OC(C)=O (stereo unspecified),100% (inactive),105% (inactive),89.6% (inactive),97.6% (inactive),102% (inactive),80.2% (inactive),111% (inactive),97.5% (inactive),104% (inactive),91.6% (inactive),81.5% (inactive),–,102% (inactive),110% (inactive),100% (inactive),156% (inactive),–,96.2% (inactive),91.5% (inactive),114% (inactive)
CC[C@@]1(O)C[C@H](OC2CC(N(C)C)C(O)C(C)O2)c2c(cc3c(c2O)C(=O)c2c(O)ccc(O)c2C3=O)[C@H]1C(=O)OC (stereo partly specified),-43% (active),-20.5% (active),-88% (active),-36.9% (active),-90.8% (active),-57.4% (active),-100% (active),-91.4% (active),-85.1% (active),–,-57.1% (active),-47.8% (active),-42.7% (active),-50.4% (active),-88.4% (active),-71.8% (active),-68.9% (active),-30.1% (active),-64.7% (active),–
[O-][n+]1ccccc1S,32.8% (inactive),4.75% (active),56.5% (inactive),59.9% (inactive),29.9% (inactive),30.8% (inactive),48.9% (inactive),13.6% (inactive),1.84% (active),34.1% (inactive),41.2% (inactive),72.7% (inactive),58.7% (inactive),37.2% (inactive),32.2% (inactive),37.9% (inactive),109% (inactive),8.62% (active),62% (inactive),–
Cc1ccc(C(=O)C2C(c3ccccc3)N2C2CCCCC2)cc1 (stereo unspecified),99.3% (inactive) and 89.8% (inactive),111% (inactive) and 84.9% (inactive),97.5% (inactive) and 88.8% (inactive),105% (inactive) and 94% (inactive),106% (inactive) and 93.1% (inactive),98% (inactive) and 83% (inactive),88.1% (inactive) and 99% (inactive),102% (inactive) and 91.2% (inactive),99.9% (inactive) and 98.1% (inactive),105% (inactive) and 102% (inactive),101% (inactive) and 98.3% (inactive),–,107% (inactive) and 100% (inactive),137% (inactive) and 108% (inactive),113% (inactive) and 97.9% (inactive),107% (inactive) and 94.3% (inactive),98.3% (inactive) and 94.8% (inactive),94.2% (inactive) and 96% (inactive),92.8% (inactive) and 73.4% (inactive),105% (inactive) and 89% (inactive)
O=C(O)c1cc(Cc2ccc(O)c(C(=O)O)c2)ccc1O (tested in a mixture with another compound),49.4% (inactive),25% (inactive),51.2% (inactive),85.6% (inactive),70.4% (inactive),-31.5% (active),71.3% (inactive),69.5% (inactive),-47.3% (active),84.6% (inactive),-53.3% (active),73.8% (inactive),87.1% (inactive),93% (inactive),77% (inactive),58.4% (inactive),–,0.136% (active),42.6% (inactive),–
CCCCCCCC[N+]12CN3CN(CN(C3)C1)C2,96.7% (inactive),112% (inactive),89.4% (inactive),90.1% (inactive),101% (inactive),96.7% (inactive),98% (inactive),91.7% (inactive),97.5% (inactive),98.8% (inactive),120% (inactive),–,96.8% (inactive),99.8% (inactive),99.5% (inactive),92.5% (inactive),137% (inactive),97.1% (inactive),87.9% (inactive),95.2% (inactive)
O=c1[nH]c2ccccc2n1C1CCN(CCCC(c2ccc(F)cc2)c2ccc(F)cc2)CC1,37.7% (inactive) and -3.08% (active),9.69% (active) and -2.65% (active),77.1% (inactive) and 106% (inactive),77.9% (inactive) and 68.2% (inactive),-1.25% (active) and 17.5% (inactive),-21.4% (active) and 21.3% (inactive),23.6% (inactive) and -86.5% (active),38.4% (inactive) and 30.3% (inactive),15.6% (inactive) and -22.7% (active),82.2% (inactive) and -53.2% (active),95.8% (inactive) and 63.6% (inactive),42.1% (inactive) and 51.4% (inactive),40.7% (inactive) and 58% (inactive),62.1% (inactive) and 63.3% (inactive),44.4% (inactive),35.5% (inactive) and 54% (inactive),–,-0.815% (active) and 31.2% (inactive),33.1% (inactive) and 12.5% (inactive),27.2% (inactive) and -9.09% (active)
ClCc1ccc2ccccc2n1,103% (inactive),94.1% (inactive),81.8% (inactive),103% (inactive),103% (inactive),92.1% (inactive),91% (inactive),74.9% (inactive),80.5% (inactive),110% (inactive),99.4% (inactive),93.2% (inactive),86% (inactive),113% (inactive),96.8% (inactive),58.5% (inactive),–,103% (inactive),89.8% (inactive),–
C[C@]12CC[C@H]3[C@@H](CCC4=CC(=O)CC[C@@H]43)[C@@H]1CC[C@@H]2OC(=O)N(CCCl)N=O,66.8% (inactive),59% (inactive),50.1% (inactive),34.5% (inactive),30.6% (inactive),43.1% (inactive),51.3% (inactive),20.6% (inactive),39.3% (inactive),90.2% (inactive),27.4% (inactive),119% (inactive),23.2% (inactive),87.6% (inactive),13% (inactive),27.4% (inactive),–,11% (inactive),40.8% (inactive),–
